# Screens from PubChem.
# An excerpt weighted towards active compounds, which were near 3.1% of everything screened.
# Mac1 fbg inh – CD11b/CD18-fibrinogen binding inhibition; AID 1497; hit rate 0.54% among 93,000; P05107+P11215; inhibition, % at 10 µM; K562 CD11b/CD18 adhesion to fibrinogen, ATPlite luminescence; Mn2+ added to activate the integrin;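 active = primary inhibition of 50% or more at 10 µM, then 40% or more on retest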
# ERa coact pot – ER-alpha (human) coactivator binding potentiation; hit rate 1.3% among 86,000; P03372; AID 639; coactivator binding (% of control), % at 25.6 µM; TR-FRET ERalpha-LBD/SRC-Cy5 coactivator binding, 2 h; 100 = basal binding, no effect; in the data active = activity above about 200%;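 note: binding measured in presence of low estradiol as agonist stimulus; 0% = peptide alone without receptor and 100% = receptor with peptide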
# Target sequence (P03372 whole entry, looked up, the tested form may be a part): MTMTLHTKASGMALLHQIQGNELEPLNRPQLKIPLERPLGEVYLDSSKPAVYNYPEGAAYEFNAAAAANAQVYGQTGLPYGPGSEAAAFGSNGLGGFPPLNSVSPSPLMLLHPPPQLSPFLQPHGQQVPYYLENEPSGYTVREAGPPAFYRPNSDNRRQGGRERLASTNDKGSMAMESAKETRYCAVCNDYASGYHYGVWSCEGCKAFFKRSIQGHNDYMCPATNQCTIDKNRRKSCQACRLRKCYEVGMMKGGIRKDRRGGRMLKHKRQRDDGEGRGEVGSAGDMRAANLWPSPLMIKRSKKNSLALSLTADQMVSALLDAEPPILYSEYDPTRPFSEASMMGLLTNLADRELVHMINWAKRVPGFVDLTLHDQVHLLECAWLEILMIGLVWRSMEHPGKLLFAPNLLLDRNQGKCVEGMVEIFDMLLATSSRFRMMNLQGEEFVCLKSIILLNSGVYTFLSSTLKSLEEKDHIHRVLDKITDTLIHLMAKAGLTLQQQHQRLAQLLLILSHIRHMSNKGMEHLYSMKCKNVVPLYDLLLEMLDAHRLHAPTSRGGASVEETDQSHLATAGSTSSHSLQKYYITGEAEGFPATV
# ERb coact inh – blocks coactivator binding to human estrogen receptor beta | TR-FRET ER-beta LBD / SRC1-Cy5 peptide binding; receptor agonist-loaded with 1 µM estradiol | inhibition, % at 25.6 µM | Q92731 | AID 633 | hit rate 1.3% among 86,000;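 active = compounds whose percent inhibition of the receptor-coactivator binding signal exceeds about 50% in the single-dose screen, limit read from the data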;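 note: 0% = receptor plus peptide wells without compound and 100% = peptide-only wells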
# CD11b adhes enh – enhancers of human CD11b/CD18 binding to fibrinogen; K562 CD11b/CD18 adhesion to fibrinogen, ATPlite luminescence; activation, % at 10 µM; AID 1499; P05107+P11215; hit rate 0.07% among 93,000;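 active = 10 µM primary screen giving 50% or more activity, confirmed by 40% or more on retest at that dose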
# ERa SRC1 inh – blocks coactivator binding to human estrogen receptor alpha; P03372; TR-FRET ER-alpha LBD / SRC-1 peptide, estradiol-bound; inhibition, % at 25.6 µM; hit rate 1.7% among 86,000; AID 629; in the data active = inhibition above about 50%;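 note: 0% = receptor plus peptide control and 100% = peptide only without receptor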
# Numbers without * were called inactive; nt = no result given; [ ] = another dose, or the depositor's remark.
SMILES,Mac1 fbg inh,ERa coact pot,ERb coact inh,CD11b adhes enh,ERa SRC1 inh
COc1ccc(CC(=O)Nc2ccc(-c3noc(-c4cccc(OC)c4)n3)cc2)cc1,nt,287*[fluorescence artefact?],50,nt,38
COc1ccccc1Cn1c(=O)c2ccccc2n2c(Sc3ncnc4sccc34)nnc12,13,259*[fluorescence artefact?],24,0,0
O=C(Nc1nc(-c2ccc(S(=O)(=O)N3CCCC3)cc2)cs1)C1COc2ccccc2O1 (centres undefined),-8,192,-4,27,-15
Cc1ccccc1NC(=O)CSc1nnc(-c2ccco2)c(-c2ccco2)n1,-2,58,72*,0,71*
CCSC(SCC)[C@H](O)[C@@H](O)[C@H](O)[C@H](O)CO,nt,775*[fluorescence artefact?],1,nt,-6
Cc1nn(CC(=O)NCc2cccc3ccccc23)c(=O)c2ccccc12,nt,257*[fluorescence artefact?],-9,nt,-27
COC(=O)C1CCN(C(=O)Cc2ccc(OC)c(OC)c2)CC1,nt,124,-4,nt,-2
CSc1nnc(-c2ccco2)c(-c2ccco2)n1,-19,7,91*[fluorescence artefact?],-2,90*[fluorescence artefact?]
Cc1occc1C(=O)NNC(=S)Nc1cccc([N+](=O)[O-])c1,13,nt,nt,-3,nt
COC(=O)c1c(-c2ccc(C)cc2)csc1NC(=O)Cc1ccc(OC)c(OC)c1,54*,nt,nt,-4,nt
CCOC(=O)c1c(NC(=O)COc2ncnc3ccccc23)sc(C)c1CC,7,nt,nt,1,nt
O=C(COC(=O)c1ccccc1)Nc1ccccc1N1CCOCC1,nt,114,7,nt,-16
CC(NC(=O)/C(=C/c1cccc([N+](=O)[O-])c1)NC(=O)c1ccco1)C(=O)O (centres undefined),13,nt,nt,-4,nt
CCCCCn1c(SCC#N)nc2cc(C(=O)NC3CCCCC3)ccc2c1=O,nt,164,37,nt,40
COc1ccc(N2Cc3cccc(C(=O)O)c3C2=O)cc1,-29,36,65*,-2,64*
O=C(c1ccc(F)cc1)N1CCCCC(Sc2nnnn2-c2ccccc2)C1=O (centres undefined),1,85,-4,-3,-11
O=C(c1cnn2c1NC(c1ccc(Br)cc1)CC2C(F)(F)F)N1CCN(C23CC4CC(CC(C4)C2)C3)CC1 (centres undefined),nt,121,-2,nt,0
COCCn1c(SCCCC(=O)c2ccc(Br)cc2)nnc1-c1ccncc1,69*,90,9,-5,0
COc1ccc2c(C)nc(Nc3nc(C)cc(C)n3)nc2c1,-13,243*,26,0,17
O=c1c2ccccc2nc(SCc2cc(F)cc3c2OCOC3)n1Cc1ccco1,13,227*[fluorescence artefact?],17,0,23
CCOC(=O)Cc1csc(N/C(=N/S(=O)(=O)c2cc(Br)ccc2OCC)c2ccccc2)n1,15,nt,nt,1,nt
O=C(COc1ccccc1CNCc1ccccc1)Nc1ccccc1,-5,123,-2,-1,1
Cc1ccc(S(=O)(=O)Nc2nc3ccccc3s2)cc1,5,75,-3,-2,13
Cc1ccc2c(Cl)cc(Cl)c(OCC(=O)NCc3ccco3)c2n1,-4,9,84*,93,93*[fluorescence artefact?]
CCc1ccc(NC(=O)C(C)OC(=O)c2cccc(S(=O)(=O)N3CCc4ccccc4C3)c2)cc1 (centres undefined),23,nt,nt,2,nt
SMILES,Mac1 fbg inh,ERa coact pot,ERb coact inh,CD11b adhes enh,ERa SRC1 inh
CC(C)NC(=S)N/N=C1\CCCCC1C1CCCCC1 (centres undefined),16,nt,nt,0,nt
COc1ccc(CN2CCn3ncc(C(=O)Nc4cc(C)cc(C)c4)c3C2=O)cc1,-16,252*[fluorescence artefact?],5,-3,15
Cc1cc(=S)[nH]c2ccccc12,-2,85,4,-6,0
CCOC(=O)c1[nH]c(C)c(C(=O)c2ccc(C)cc2)c1C,-16,115,0,-2,57*[fluorescence artefact?]
COc1ccc(/C(C)=N/OC/C(O)=C(\C#N)c2nc3ccccc3[nH]2)cc1,0,nt,nt,11,nt
COC(=O)c1ccc2c(c1)N(Cc1nc(-c3cccc(C)c3)oc1C)C(=O)C1CCCN21 (centres undefined),-4,93,42,79,59*
CCN(CC)CCNC(=O)C(C)c1nn(CC)c(=O)c2ccccc12 (centres undefined),nt,92,-3,nt,6
Cc1cccc(NC(=O)CCNC(=O)c2ccco2)c1,-6,nt,nt,2,nt
O=C(Nc1nc(-c2cccnc2)cs1)c1ccc(S(=O)(=O)N2CCOCC2)cc1,6,67,9,-3,4
CC1CCN(Cc2ccc(NC(=O)C3CCN(c4nnc(-n5cccc5)s4)CC3)cc2)CC1,-2,146,72*[fluorescence artefact?],51,85*[fluorescence artefact?]
CC(=O)Nc1nc(C=C(Cl)Cl)cs1,-6,15,61*[fluorescence artefact?],46,65*
Cc1ccc(-n2c(-c3c(-c4ccccc4)noc3C)n[nH]c2=S)cc1,-4,84,-5,-2,-4
N#CC(=C1N=c2ccccc2=N1)c1c(O)[nH]c2ccccc12,25,nt,nt,10,nt
CCCC(=O)N(CCN(C(=O)CCC)c1ccccc1)c1ccccc1,nt,93,-4,nt,-5
Cc1ccc(NC(=O)CSc2nc3ccccc3c3nc(CCc4c(C)n[nH]c4C)nn23)cc1F,9,142,26,-1,54*[fluorescence artefact?]
CN(C)C(=O)c1ccccc1-c1ccccc1,1,241*,-6,-4,-2
CCC(Sc1nc2ccccc2c2nc3ccccc3n12)C(=O)NCc1ccco1 (centres undefined),19,247*[fluorescence artefact?],61*[fluorescence artefact?],6,77*[fluorescence artefact?]
Cc1noc(C)c1COC(=O)c1ccc(-c2nc3ccccc3s2)s1,-5,152,42,2,61*[fluorescence artefact?]
Nc1nonc1C(=O)NCCNS(=O)(=O)c1ccc(F)cc1,-16,nt,nt,6,nt
Cn1c(SCC(=O)Nc2sc3c(c2C#N)CCC3)nnc1C1COc2ccccc2O1 (centres undefined),-2,69,41,0,66*[fluorescence artefact?]
Cc1cc2ccccc2n1CCNC(=O)c1ccc(S(=O)(=O)N2CCOCC2)cc1,-31,98,31,46,70*[fluorescence artefact?]
CCOc1cc(OCC)cc(C(=O)O)c1,-8,96,10,1,99*[fluorescence artefact?]
COCC(=O)Nc1ccccc1C(=O)Nc1ccc(OC)cc1,6,141,0,0,-3
COc1ccc(-c2cc(C(F)(F)F)n3ncc(C(=O)NCc4ccco4)c3n2)cc1,-8,159,50*[fluorescence artefact?],2,59*
Cc1nc2ccc3nc(NC(=O)c4ccco4)sc3c2s1,nt,183,50*[fluorescence artefact?],nt,44
Nn1c(COc2ccccc2)nnc1SCC(=O)O,0,252*[fluorescence artefact?],-3,-2,-2
O=C1C2C3C=CC(C3)C2C(=O)N1c1cccc(N2C(=O)C3C4C=CC(C4)C3C2=O)n1 (centres undefined),-12,92,14,-2,5
